The campaign covered roughly 5,500 compounds. About 2,000 (36%) were called active. About 18% were inconclusive and are not listed. No stated cut-off is given here; in the data, active means normalized growth mostly below about 0.91 (no sharp cut-off); inconclusive means no clear call, values can overlap the other calls; inactive means mostly above about 0.92. The list shows a part of the results.
Assay: chemical genetic growth profiling, strain panel (AID 1159580);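 further: tested at 20 µM; growth read once vehicle control cultures reached saturation at 30 °C; 1 = growth at the plate median or of vehicle wells; lower values mean less growth of the strain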
Conditions: growth OD

Measured: normalized growth

CCC1OC(=O)[C@H](C)C(=O)[C@H](C)[C@@H](OC2O[C@H](C)C[C@H](N(C)C)[C@H]2O)[C@](C)(OC)C2(CCCn3cnc(-c4cccnc4)c3)C[C@@H](C)C(=O)[C@H](C)[C@H]3N(C2)C(=O)O[C@]13C (some centres undefined)
inactive: S. cerevisiae deletion strains, locus YJR043C, strain POL32, active compounds read low 0.994 | S. cerevisiae deletion strains, locus YJR075W, strain HOC1, active compounds read low 0.99 | S. cerevisiae deletion strains, locus YKL009W, strain mrt4, active compounds read low 1.01 | S. cerevisiae deletion strains, locus YKL068W, active compounds read low 1.01 | S. cerevisiae deletion strains, locus YKL085W, strain MDH1 (second series), active compounds read low 0.998 | S. cerevisiae deletion strains, locus YKL085W, strain MDH1, active compounds read low 0.998 | S. cerevisiae deletion strains, locus YKL160W, strain elf1, active compounds read low 0.994 | S. cerevisiae deletion strains, locus YKL190W, strain CNB1, active compounds read low 1 | S. cerevisiae deletion strains, locus YKR001C, strain vps1, active compounds read low 0.997 | S. cerevisiae deletion strains, locus YKR026C, strain gcn3, active compounds read low 0.989 | S. cerevisiae deletion strains, locus YKR091W, strain srl3, active compounds read low 0.985 | S. cerevisiae deletion strains, locus YLL001W, strain dnm1, active compounds read low 0.984 | S. cerevisiae deletion strains, locus YLL026W, active compounds read low 0.988 | S. cerevisiae deletion strains, locus YLL041C, strain sdh2, active compounds read low 0.977 | S. cerevisiae deletion strains, locus YLR027C, strain aat2, active compounds read low 0.99 | S. cerevisiae deletion strains, locus YLR039C, strain RIC1, active compounds read low 1.02 | S. cerevisiae deletion strains, locus YLR058C, strain SHM2, active compounds read low 1 | S. cerevisiae deletion strains, locus YLR102C, strain apc9, active compounds read low 0.997 | S. cerevisiae deletion strains, locus YLR221C, strain rsa3, active compounds read low 0.973 | S. cerevisiae deletion strains, locus YLR258W, strain gsy2, active compounds read low 0.983 | S. cerevisiae deletion strains, locus YLR262C, strain YPT6 (second series), active compounds read low 0.978 | S. cerevisiae deletion strains, locus YLR262C, strain YPT6, active compounds read low 1.04 | S. cerevisiae deletion strains, locus YLR268W, strain sec22, active compounds read low 0.98 | S. cerevisiae deletion strains, locus YLR320W, strain mms22, active compounds read low 0.975 | S. cerevisiae deletion strains, locus YLR330W, strain CHS5, active compounds read low 1 | S. cerevisiae deletion strains, locus YLR342W, strain FKS1 (second series), active compounds read low 0.999 | S. cerevisiae deletion strains, locus YLR342W, strain FKS1, active compounds read low 1.01 | S. cerevisiae deletion strains, locus YLR357W, strain rsc2, active compounds read low 0.935 | S. cerevisiae deletion strains, locus YLR370C, strain arc18, active compounds read low 0.985 | S. cerevisiae deletion strains, locus YLR371W, strain rom2, active compounds read low 1.01 | S. cerevisiae deletion strains, locus YLR384C, strain iki3, active compounds read low 0.995 | S. cerevisiae deletion strains, locus YLR418C, strain cdc73, active compounds read low 0.979 | S. cerevisiae deletion strains, locus YML016C, strain PPZ1, active compounds read low 1.01 | S. cerevisiae deletion strains, locus YML032C, strain rad52, active compounds read low 1.01 | S. cerevisiae deletion strains, locus YML120C, strain ndi1, active compounds read low 0.966 | S. cerevisiae deletion strains, locus YML124C, strain tub3, active compounds read low 1.01 | S. cerevisiae deletion strains, locus YMR058W, strain fet3, active compounds read low 0.974 | S. cerevisiae deletion strains, locus YMR078C, strain ctf18, active compounds read low 1.01 | S. cerevisiae deletion strains, locus YMR125W, strain sto1, active compounds read low 1.01 | S. cerevisiae deletion strains, locus YMR129W, active compounds read low 0.974 | S. cerevisiae deletion strains, locus YMR205C, strain PFK2, active compounds read low 0.996 | S. cerevisiae deletion strains, locus YMR223W, strain ubp8, active compounds read low 1 | S. cerevisiae deletion strains, locus YMR231W, strain pep5, active compounds read low 0.98 | S. cerevisiae deletion strains, locus YMR263W, strain SAP30, active compounds read low 1 | S. cerevisiae deletion strains, locus YMR307W, strain GAS1, active compounds read low 0.93 | S. cerevisiae deletion strains, locus YNL067W, strain RPL9B, active compounds read low 1.01 | S. cerevisiae deletion strains, locus YNL071W, strain lat1, active compounds read low 0.99 | S. cerevisiae deletion strains, locus YNL128W, strain TEP1, active compounds read low 1.01 | S. cerevisiae deletion strains, locus YNL153C, strain GIM3, active compounds read low 1.01 | S. cerevisiae deletion strains, locus YNL209W, strain ssb2, active compounds read low 0.986 | S. cerevisiae deletion strains, locus YNL233W, strain BNI4, active compounds read low 1.01 | S. cerevisiae deletion strains, locus YNL248C, strain rpa49, active compounds read low 0.946 | S. cerevisiae deletion strains, locus YNL250W, strain rad50, active compounds read low 0.992 | S. cerevisiae deletion strains, locus YNL271C, strain bni1, active compounds read low 0.997 | S. cerevisiae deletion strains, locus YNL298W, strain CLA4, active compounds read low 0.995 | S. cerevisiae deletion strains, locus YNL307C, strain MCK1, active compounds read low 1.01 | S. cerevisiae deletion strains, locus YNL322C, strain KRE1 (second series), active compounds read low 0.968 | S. cerevisiae deletion strains, locus YNL322C, strain KRE1, active compounds read low 1 | S. cerevisiae deletion strains, locus YNR049C, strain mso1, active compounds read low 0.958 | S. cerevisiae deletion strains, locus YNR052C, strain pop2, active compounds read low 1.01 | S. cerevisiae deletion strains, locus YOL006C, strain TOP1, active compounds read low 1 | S. cerevisiae deletion strains, locus YOL012C, strain htz1 1.16 | S. cerevisiae deletion strains, locus YOL147C, strain pex11, active compounds read low 1 | S. cerevisiae deletion strains, locus YOR001W, strain rrp6, active compounds read low 1 | S. cerevisiae deletion strains, locus YOR061W, strain CKA2, active compounds read low 1.01 | S. cerevisiae deletion strains, locus YOR069W, strain VPS5, active compounds read low 1.01 | S. cerevisiae deletion strains, locus YOR070C, strain gyp1, active compounds read low 0.984 | S. cerevisiae deletion strains, locus YOR080W, strain dia2, active compounds read low 0.968 | S. cerevisiae deletion strains, locus YOR083W, strain WHI5, active compounds read low 1.01 | S. cerevisiae deletion strains, locus YOR106W, strain vam3, active compounds read low 0.994 | S. cerevisiae deletion strains, locus YOR136W, strain idh2, active compounds read low 1.01 | S. cerevisiae deletion strains, locus YOR144C, strain elg1, active compounds read low 1 | S. cerevisiae deletion strains, locus YOR184W, strain ser1, active compounds read low 0.996 | S. cerevisiae deletion strains, locus YOR265W, strain rbl2, active compounds read low 0.996 | S. cerevisiae deletion strains, locus YOR270C, strain vph1, active compounds read low 0.963 | S. cerevisiae deletion strains, locus YOR290C, strain snf2, active compounds read low 0.963 | S. cerevisiae deletion strains, locus YOR316C, strain cot1, active compounds read low 0.998 | S. cerevisiae deletion strains, locus YPL051W, strain arl3, active compounds read low 1 | S. cerevisiae deletion strains, locus YPL055C, strain LGE1, active compounds read low 1.02 | S. cerevisiae deletion strains, locus YPL078C, strain atp4, active compounds read low 0.984 | S. cerevisiae deletion strains, locus YPL106C, strain sse1, active compounds read low 0.943 | S. cerevisiae deletion strains, locus YPL240C, strain hsp82, active compounds read low 0.986 | S. cerevisiae deletion strains, locus YPL241C, strain CIN2, active compounds read low 1 | S. cerevisiae deletion strains, locus YPR119W, strain clb2, active compounds read low 1 | S. cerevisiae deletion strains, locus YPR141C, strain kar3, active compounds read low 1 | S. cerevisiae deletion strains, locus YPR163C, strain tif3, active compounds read low 1.01 | S. cerevisiae deletion strains, locus YPR167C, strain met16, active compounds read low 1 | S. cerevisiae deletion strains, strain wtn01, active compounds read low 0.977 | S. cerevisiae strains, strain wild type, active compounds read low 0.999
